From PubChem
This is a sample that favours compounds with a hit; in the whole collection about 2.4% have one here.
D2 PAM-1 – potentiates the human D2 dopamine receptor allosterically | AID 624464 | hit rate 0.23% among 360,000 | potentiation, % (test concentration not listed) | DiscoveRx D2 beta-arrestin cells, luminescence, 90 min; 100% = 57 uM dopamine signal; in the data active = potentiation above about 50%; inconclusive = mostly about 30% to 49%
Target sequence (P14416 whole entry, looked up): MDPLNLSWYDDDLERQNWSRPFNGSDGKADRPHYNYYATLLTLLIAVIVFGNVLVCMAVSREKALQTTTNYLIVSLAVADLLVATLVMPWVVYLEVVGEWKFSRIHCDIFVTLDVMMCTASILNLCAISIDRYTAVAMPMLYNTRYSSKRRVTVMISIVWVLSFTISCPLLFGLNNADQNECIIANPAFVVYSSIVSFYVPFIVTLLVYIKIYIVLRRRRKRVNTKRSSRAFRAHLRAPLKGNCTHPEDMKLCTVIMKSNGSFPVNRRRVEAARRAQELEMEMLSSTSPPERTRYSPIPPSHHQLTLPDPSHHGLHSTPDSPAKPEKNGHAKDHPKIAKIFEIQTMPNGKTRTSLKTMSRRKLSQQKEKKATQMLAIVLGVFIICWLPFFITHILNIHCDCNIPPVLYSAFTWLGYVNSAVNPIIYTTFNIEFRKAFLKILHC
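PathHunter beta-arrestin assay in DiscoveRx D2 cells. Compounds were added with an EC20 of dopamine (50 nM final) for 90 min at 37 deg C. Luminescence was read 1 h after detection reagent, with 57 uM dopamine as the EC100 control.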
D2 ag-1 – agonists of human D2 dopamine receptor (beta-arrestin). DiscoveRx PathHunter D2 beta-arrestin, luminescence, 90 min; 100% = 57 uM dopamine signal. activation, % (no concentration beside the values). hit rate 0.084% among 360,000. AID 624465; in the data active = activation above about 40%; inconclusive = between about 15% and that limit
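DiscoveRx PathHunter D2 beta-arrestin cells (2,100/well) attached overnight, then compound-stimulated 90 min at 37 C in HBSS/10 mM HEPES/0.1% Tween-20 buffer; beta-galactosidase complementation read by luminescence after 1 h at ambient temperature. Dopamine 57 uM final (EC100) as control.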
D2 ag-2 – D2 dopamine receptor (human) agonism. HEK293 T-REx D2 cells, calcium flux agonist mode. activation, % at 2 µM. hit rate 0.53% among 340,000. AID 485358;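 active = activation over 3 SD above normal in the single-dose calcium agonist read, cut at about 30% in these data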; note: 0% is about no effect
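In this primary screen, compounds producing a positive calcium signal within 180 s of addition to tetracycline-induced, force-coupled HEK293 Trex D2 cells are flagged; cells are dye-loaded with a no-wash calcium kit beforehand.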
D2 antag – D2 dopamine receptor (human) antagonism; P14416; HEK293 TREx D2 cells, calcium flux, dopamine EC80; inhibition, % at 10 µM; hit rate 2% among 340,000; in the data active = inhibition above about 30%; inactive = below that, where a call was filed; note: 0% is about no effect
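Inhibition of EC80 dopamine-driven calcium flux, recorded kinetically, defines activity here; cells are a tetracycline-induced HEK293 T-REx line expressing force-coupled D2.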
D2 PAM-2 – positive allosteric modulators of human D2 dopamine receptor; HEK293 T-REx D2, calcium flux, EC20 dopamine potentiation; hit rate 0.34% among 340,000; potentiation, % at 10 µM;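 active = potentiation over 3 SD above the plate norm, cut at about 30% in these data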; note: 0% is about no effect
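Tetracycline-induced HEK293 T-REx cells force-coupled to calcium signalling expressed D2; compounds were pin-added after a 10 s baseline, read kinetically 180 s, then an EC20 dopamine challenge followed with a further 180 s calcium read.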
* hit, by the source's call; u = inconclusive; x = no result shown.

SMILES	D2 PAM-1	D2 ag-1	D2 ag-2	D2 antag	D2 PAM-2
NC1=C(Cl)C(=O)c2ccc(S(N)(=O)=O)cc2C1=O	58*	6	x	x	x
CCOC(=O)CN1CC23C=CC(O2)C(C(=O)NC2CCCCC2)C3C1=O (stereo unspecified)	2	-4	0	-8	4
CCN(CC)S(=O)(=O)c1ccc(O)c(NC(=O)CN2CCc3ccccc3C2)c1	-5	-3	4	-6	-4
O=C(CCc1ccccc1)NC(=S)Nc1cccc(Br)c1	80*	u	0	-5	6
O=C(COC(=O)c1cccs1)Nc1cccc(S(=O)(=O)N2CCOCC2)c1	-7	-2	1	36*	-3
CC1=C(C(=O)Nc2ccccc2)C(c2cccc(O)c2)n2nc(-c3ccccc3Cl)nc2N1 (stereo unspecified)	x	x	0	x	x
CCN(C/C=C/c1ccccc1OC)Cc1ccccc1	-26	1	0	80*	-30
CCOC(=O)c1ccc(Nc2c(-c3ccc(N(C)C)cc3)nc3nc[nH]n23)cc1	x	x	1	x	-2
COc1ccc(Nc2ncc3c(n2)CC(c2ccc(OC)cc2)CC3=O)cc1 (stereo unspecified)	-3	-1	3	-22	x
Cc1ccc(NC(=O)C(C)[n+]2ccccc2)cc1[N+](=O)[O-] (stereo unspecified)	-19	-3	0	60*	-18
O=C(OCC(=O)N1CCCc2ccccc21)c1ccc(S(=O)(=O)C(F)F)cc1	-20	1	0	42*	-3
O=C(c1ccco1)N(Cc1ccccc1)Cc1ccccn1	-5	1	-1	57*	14
Cc1ccccc1OCc1nc2ccccc2c(=O)n1/N=C/c1cn[nH]c1-c1ccccc1	8	-2	0	57*	-2
COc1cccc2cc(C(C)N(CCCN3CCOCC3)C(=S)Nc3ccc(C)c(C)c3)oc12 (stereo unspecified)	-26	-5	-3	-9	-14
c1cncc(CSc2ccc(-c3cccnc3)nn2)c1	3	2	1	12	3
Cc1cc(Cl)ccc1OCc1cc(=O)n2c3c(sc2n1)CCCC3	x	x	0	x	-10
COc1ccc2c(c1)CC(C1(O)C(=O)Nc3ccccc31)C2=O (stereo unspecified)	2	-2	0	7	-1
CCN(CCCc1ccccc1)CCCc1ccccc1	-32	-9	2	83*	-31
Cn1nnc2cc(C(=O)N3CCCCCC3)ccc21	2	-1	0	-15	-7
CC1=C(C(N)=O)C(c2cccc(Br)c2)n2nc(SCc3ccccc3Cl)nc2N1 (stereo unspecified)	x	x	1	x	5
CCOc1ccccc1-n1c(SCC(=O)NC)nnc1-c1ccco1	-3	0	0	-2	10
CCC(=O)N1c2ccc(S(=O)(=O)NCc3ccc(F)cc3)cc2CC1C (stereo unspecified)	x	x	0	x	-17
Cc1ccc(C)c(CN2C(=O)c3ccccc3S(=O)(=O)c3ccc(C(=O)N(C)C4CCCCC4)cc32)c1	x	x	0	x	-7
COCCNCCCOc1ccc(Cl)cc1Br	-15	-2	1	-2	-23
Cc1nnc(N/N=C/c2cccc(OCc3ccc(Cl)c(Cl)c3)c2)n1N	74*	15	-1	-29	-9
SMILES	D2 PAM-1	D2 ag-1	D2 ag-2	D2 antag	D2 PAM-2
COCc1c(C(=O)N/N=C\c2cccs2)nnn1-c1nonc1N	-3	-1	1	5	5
COc1ccc(C(=O)c2oc3ccccc3c2NC(=O)c2nc(SC)ncc2Cl)cc1Cl	x	x	1	x	1
Cc1ccc(S(=O)(=O)N(C(=O)c2ccco2)c2cc3sc(=O)oc3c3ccccc23)cc1	63*	u	0	-1	2
CC(Oc1ccc(F)cc1)C(=O)Nc1cc(S(=O)(=O)N2CCOCC2)ccc1N1CCCC1 (stereo unspecified)	-34	3	-1	-9	-5
CCOc1ccc(-c2nnc(N)s2)cc1	-9	-1	0	1	74*
Cc1c(Nc2nc(-c3ccccc3)cs2)c(=O)n(-c2ccccc2)n1C	-16	-1	0	12	-3
CCc1ccc2oc(=O)cc(CN3CCN(Cc4ccccc4)CC3)c2c1	-25	-4	0	39*	-21
